# JMJD2A Tudor inh = blocks the human JMJD2A Tudor domain; AID 504339; AlphaScreen JMJD2A-Tudor / H3K4me3 peptide binding; Potency, µM (doses to about 114 µM), for inactives: at the top dose activity change, negative = inhibition, actives largely listed as inhibitors; 390,000 tested, 4.4% active; also: potency is read from the fitted curve at half-maximal effect; % is scaled to controls: 0 for no effect and ±100 for the full control effect; nearly all actives have a fitted effect of over 50% in size
# BAZ2B block = BAZ2B (human) inhibition; Q9UIF8; AlphaScreen BAZ2B-H3K14Ac peptide displacement; Potency, µM (highest dose often 114 µM), for inactives: at the highest dose activity change, negative = inhibition, hits mostly inhibitors; 360,000 tested, 4.4% active; also: potency is read from the fitted curve at half-maximal effect; % is scaled to controls: 0 for no effect and ±100 for the full control effect; nearly all actives have a fitted effect of over 60% in size
# Target sequence (Q9UIF8 whole entry, looked up): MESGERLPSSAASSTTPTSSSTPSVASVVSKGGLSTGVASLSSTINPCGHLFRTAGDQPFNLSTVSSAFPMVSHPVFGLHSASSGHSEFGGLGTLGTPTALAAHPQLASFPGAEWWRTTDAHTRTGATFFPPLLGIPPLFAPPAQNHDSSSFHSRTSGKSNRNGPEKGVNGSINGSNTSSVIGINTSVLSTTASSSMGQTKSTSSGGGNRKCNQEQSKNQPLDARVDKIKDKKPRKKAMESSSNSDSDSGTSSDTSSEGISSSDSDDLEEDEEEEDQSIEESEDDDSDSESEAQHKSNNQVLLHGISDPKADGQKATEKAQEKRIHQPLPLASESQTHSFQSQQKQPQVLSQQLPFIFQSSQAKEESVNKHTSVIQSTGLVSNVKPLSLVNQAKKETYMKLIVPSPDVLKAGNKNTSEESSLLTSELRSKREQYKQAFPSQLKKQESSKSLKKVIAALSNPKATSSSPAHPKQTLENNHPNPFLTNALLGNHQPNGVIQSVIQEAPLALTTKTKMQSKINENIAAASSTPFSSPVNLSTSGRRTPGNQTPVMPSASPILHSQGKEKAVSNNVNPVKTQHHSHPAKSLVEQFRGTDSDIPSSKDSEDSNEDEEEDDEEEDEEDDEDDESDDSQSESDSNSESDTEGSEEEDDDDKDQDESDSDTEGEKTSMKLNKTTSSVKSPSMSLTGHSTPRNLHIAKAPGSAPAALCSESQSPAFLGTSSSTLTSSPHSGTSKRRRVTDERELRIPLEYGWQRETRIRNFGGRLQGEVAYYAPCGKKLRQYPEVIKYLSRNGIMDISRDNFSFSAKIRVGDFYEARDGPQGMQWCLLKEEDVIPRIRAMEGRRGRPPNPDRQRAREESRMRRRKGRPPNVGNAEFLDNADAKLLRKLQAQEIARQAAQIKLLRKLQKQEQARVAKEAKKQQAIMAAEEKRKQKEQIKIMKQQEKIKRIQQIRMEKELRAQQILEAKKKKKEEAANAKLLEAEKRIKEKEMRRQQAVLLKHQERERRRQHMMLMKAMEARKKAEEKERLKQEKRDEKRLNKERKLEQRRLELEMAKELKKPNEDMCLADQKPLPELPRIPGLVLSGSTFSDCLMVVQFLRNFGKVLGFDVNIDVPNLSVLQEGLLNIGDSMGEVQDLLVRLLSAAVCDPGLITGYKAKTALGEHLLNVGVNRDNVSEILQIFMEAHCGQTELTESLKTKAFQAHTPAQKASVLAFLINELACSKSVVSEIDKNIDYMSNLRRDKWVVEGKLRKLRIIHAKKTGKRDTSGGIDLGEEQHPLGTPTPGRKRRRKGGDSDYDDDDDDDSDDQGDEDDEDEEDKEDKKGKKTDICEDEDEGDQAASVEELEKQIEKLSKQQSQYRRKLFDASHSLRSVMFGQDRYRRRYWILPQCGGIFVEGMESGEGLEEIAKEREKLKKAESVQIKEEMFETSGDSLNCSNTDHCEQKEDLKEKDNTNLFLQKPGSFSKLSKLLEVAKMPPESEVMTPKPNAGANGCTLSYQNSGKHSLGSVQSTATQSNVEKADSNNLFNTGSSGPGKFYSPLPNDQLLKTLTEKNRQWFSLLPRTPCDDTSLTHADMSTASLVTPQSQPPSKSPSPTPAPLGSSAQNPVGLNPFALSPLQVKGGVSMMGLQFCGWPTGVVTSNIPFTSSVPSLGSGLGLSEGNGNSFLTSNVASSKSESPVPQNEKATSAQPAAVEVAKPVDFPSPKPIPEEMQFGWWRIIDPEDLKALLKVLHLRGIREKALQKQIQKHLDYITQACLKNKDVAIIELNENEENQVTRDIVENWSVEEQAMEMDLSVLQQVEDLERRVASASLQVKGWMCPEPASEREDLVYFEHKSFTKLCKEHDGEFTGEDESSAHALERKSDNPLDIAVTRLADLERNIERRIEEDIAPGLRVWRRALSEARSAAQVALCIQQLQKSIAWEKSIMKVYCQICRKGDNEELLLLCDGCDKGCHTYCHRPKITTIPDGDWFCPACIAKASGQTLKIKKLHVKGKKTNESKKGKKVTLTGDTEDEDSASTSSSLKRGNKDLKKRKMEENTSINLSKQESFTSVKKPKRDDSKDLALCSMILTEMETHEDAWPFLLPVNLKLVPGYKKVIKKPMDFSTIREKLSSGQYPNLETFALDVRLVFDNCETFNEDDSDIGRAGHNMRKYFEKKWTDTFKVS
#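 Complex of BAZ2B and biotin-H3K14Ac (50 nM apiece) forms over 30 min at RT, then faces library compounds up to 110 uM for another 30 min; AlphaScreen beads added, 20 min dark incubation, luminescence read.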
# Six1-Eya2 blk = Six1/Eya2 interaction inhibition. Q15475+O00167. 360,000 tested, 0.56% active. AID 651725. AlphaScreen GST-Six1/His-Eya2 binding, biochemical; stronger effect = lower value. activity change, % (concentration not given with the values); in the data active = activity change below about -65%; inconclusive = mostly about -30% to -63%; also: % is scaled to controls: 0 for no effect and ±100 for the full control effect
#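 Homogeneous AlphaScreen proximity assay pairing GST-Six1 with His-tagged Eya2 (added as 5X mix: 250 nM and 500 nM) in 50 mM Tris pH 8.0, 300 mM NaCl, 1 mM TCEP. Glutathione donor and nickel acceptor beads; 1 h, 37 °C, dark.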
# G9a block = blocks human histone lysine methyltransferase G9a; Q96KQ7; G9a H3K9 monomethylation, AlphaScreen, 2 h; Potency, µM (highest dose often 102 µM), for the others: top-dose activity, negative = inhibition, most hits filed as inhibitors; 350,000 tested, 8.8% active; AID 504332; also: potency is read from the fitted curve at half-maximal effect; % is scaled to controls: 0 for no effect and ±100 for the full control effect; nearly all actives have a fitted effect of over 75% in size
#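 G9a (20 nM) preincubated 15 min RT with compounds, then 500 nM biotinylated H3K9 peptide and 20 uM SAM added; 2 h RT reaction. Monomethyl-H3K9 product detected by AlphaScreen with anti-H3K9me1 antibody, streptavidin donor and anti-rabbit IgG acceptor beads.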
# CtBP-E1A inh = inhibitors of CtBP/E1A interaction. AlphaScreen GST-E1A/His-CtBP binding, 1536-well; stronger effect = lower value. activity change, % (test concentration not listed). 340,000 tested, 0.49% active. AID 651724; in the data active = activity change below about -65%; inconclusive = mostly about -30% to -63%; also: % is scaled to controls: 0 for no effect and ±100 for the full control effect
#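 AlphaScreen with 125 nM GST-E1A and 125 nM His-CtBP (5X stocks) in Tris pH 8.0, 300 mM NaCl, BSA, Tween 20, TCEP. Compounds preincubated 2 h at 37 deg C, then glutathione donor/nickel acceptor beads added for 1 h at 37 deg C in dark.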
# HP1b chromo inh = blocks HP1-beta chromodomain binding to methylated histone tails. AlphaScreen HP1-beta / biotin-H3K9me3 peptide binding. 390,000 tested, 0.56% active. P83916. Potency, µM (highest dose often 114 µM), for inactives: top-dose activity change, negative = inhibition, usual class: inhibitors; also: potency is read from the fitted curve at half-maximal effect; nearly all actives have a fitted effect of over 70% in size
#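 HP1-beta protein (50 nM final) preincubated 30 min at room temperature with biotinylated H3(1-18)K9me3 peptide (50 nM) in PBS pH 7.4, 0.01% Tween-20, then compound added for 30 min. AlphaScreen streptavidin donor/nickel chelate acceptor beads (10 ug/mL final), 30 min dark, luminescence read.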
# The depositor's hits bear a star; ? = inconclusive; / = no result shown; ! = a repeat was not active; [ ] = dose if it differs, or a comment. An excerpt weighted towards active compounds, which were near 10% of everything screened. Unless noted, calls follow the shape of the dose curve; as a rule, active = well fitted inhibition curve with a large enough effect; inconclusive = small, poorly fitted or top-dose-only effect; inactive = no such curve, though single readings can be large or run the other way.
SMILES,JMJD2A Tudor inh,BAZ2B block,Six1-Eya2 blk,G9a block,CtBP-E1A inh,HP1b chromo inh
Cc1cccc(N2CCN(C(=O)C34CC5CC(CC(C5)C3)C4)CC2)c1C,-7.2%,-15.1%,2.3,1.58µM*,10.4,57.0%
CC1CCCN(CC(=O)c2ccc(Cl)c(Cl)c2)C1 (configuration not stated),-6.2%,?,-4.0,25.1µM*,11.3,65.3%
CC(C)C[C@H](NC(=O)[C@H](Cc1ccccc1)NC(=O)CNC(=O)CNC(=O)[C@@H](N)Cc1ccc(O)cc1)C(=O)N[C@@H](CCCN=C(N)N)C(=O)N[C@@H](CCCCN)C(=O)N[C@@H](Cc1ccc(O)cc1)C(=O)N1CCC[C@H]1C(=O)N[C@@H](CCCCN)C(=O)O,/,/,/,38.2%[59 µM],/,/
COc1ccc(C(CC(C)=O)c2c(O)c3ccccc3oc2=O)cc1OC (configuration not stated),/,/,7.7,/,4.8,/
NC(CP(=O)(O)O)C(=O)O (configuration not stated),/,/,/,26.7µM*!,/,/
CC(CNC(=O)c1ccc(CSc2nc3ccncc3n2Cc2ccc(F)cc2)cc1)c1ccccc1 (configuration not stated),-23.3%,-8.5%,/,?,/,30.8%
NC1(c2ccccc2Cl)CCCCC1=O (configuration not stated),/,/,/,3.3%[59 µM],/,/
COc1ccccc1N1CCN(Cc2c(F)cccc2F)CC1,-26.9%,-27.3%,2.0,2.9%[12.7 µM],-0.5,14.6%
O=C(c1c[nH]cc1-c1ccccc1)c1cccc2ccccc12,-11.8%,25.1µM*,?,25.1µM*,-28.8,?
CC(C)=CCC/C(C)=C/CN(CC(C)O)CC(C)O (configuration not stated),3.16µM*,-3.8%,3.9,10µM*,4.8,?
COc1ccc(CCN2CCC(CNC(=O)c3cnn(-c4ccc(C)cc4)c3C3CCN(C(=O)OC(C)(C)C)CC3)CC2)cc1,?,?,/,-19.9%[59 µM],/,5.7%
CC1N(C)c2cc(NC(=O)c3ccco3)c(P(=O)(Nc3ccc([N+](=O)[O-])cc3)N3CCOCC3)cc2C1(C)C (configuration not stated),?,?,-28.5,50.1µM*,-6.7,?
COc1ccc(C)cc1NC(=O)CN1CCN(CC(=O)Nc2ccccc2F)CC1,9.1%,-2.1%,-3.7,39.8µM*!,2.3,52.3%
C=CCN1CCC23c4c5ccc(O)c4OC2/C(=N/N=C2\CCC4(O)C6Cc7ccc(O)c8c7C4(CCN6CC=C)C2O8)CCC3(O)C1C5 (configuration not stated),/,/,/,25.1µM*,/,/
CC1=C/C(=N\NC(=S)NCCc2ccccc2)CC(C)(C)C1,50.1µM*,?,-24.3,39.8µM*,?,-11.4%
COc1ccc(CCN)cc1,/,/,/,32.1%[59 µM],/,/
COc1ccc(NC(=O)N2CC[C@@]3(CCCN(C(=O)Oc4ccccc4)C3)C2)cc1,/,/,/,5.1%[12.7 µM],/,/
CC1=CC(C)C2C(=O)N(CCC[N+](C)(C)C)C(=O)C2C1 (configuration not stated),-4.5%,-22.9%,11.9,?,1.2,20.3%
COC(=O)[C@H]1[C@H]2C[C@@H]3c4[nH]c5cc(OC)ccc5c4CCN3C[C@H]2C[C@@H](OC(=O)/C=C/c2cc(OC)c(OC)c(OC)c2)[C@@H]1OC,28.2µM*,?,3.8,8.91µM*,9.6,-22.4%
COc1cccc(-n2c(/C=C/c3ccc(O)c(O)c3)nc3ccccc3c2=O)c1,?,?,7.0,44.7µM*,-7.7,-16.9%
COc1ccc(C(=O)NC(=S)N2C[C@H]3C[C@H](C2)c2cccc(=O)n2C3)cc1,-22.4%,-7.1%,2.2,25.1µM*,5.0,15.0%
CSc1ncc(Cl)c(C(=O)O)n1 (tested in a mixture with another compound),79.4µM*,?,6.8,/,1.2,14.6%
OCC1CCCN2CCCCC12 (configuration not stated),/,/,/,28.1%[59 µM],/,/
Cc1cc(O)c2c(c1)C(=O)c1cc(O)cc(O)c1C2=O,44.7µM*,/,-1.9,1.68µM*,?,?
CCCNC(=O)c1c(N)n(Cc2ccco2)c2nc3ccccc3nc12,30.6%,9.0%,-6.9,?,3.2,50.2%
SMILES,JMJD2A Tudor inh,BAZ2B block,Six1-Eya2 blk,G9a block,CtBP-E1A inh,HP1b chromo inh
O=C(Oc1ccccc1)N(c1ccccc1)c1ccccc1,-16.9%,45.5%,4.3,/,-2.9,-17.0%
O=c1oc2ccccc2c(O)c1C(c1ccc([N+](=O)[O-])cc1)c1c(O)c2ccccc2oc1=O,?,56.2µM*,?,39.8µM*,-19.1,0.8%
O=C1C2CCCN2C(c2cccnc2)N1c1nccs1 (configuration not stated),?,-35.3%,-6.2,12.6µM*,-0.6,18.2%
CC1CCN(CC(=O)c2ccc3c(c2)OCCO3)CC1,5.01µM*,/,3.1,4.47µM*,7.4,?
COc1ccc(CN2C(=O)CC(=O)NC2=S)cc1,-10.7%,?,-0.6,70.8µM*,8.3,30.2%
O=C1NC(=O)N(c2ccc3c(c2)OCO3)C(=O)/C1=C/c1ccc(N2CCCC2)o1,-2.1%,-34.7%,-2.0,?,3.6,23.6%
CCOCCSc1nc2c(c(-c3cccs3)c1C#N)CC/C2=C/c1cccs1,36.1%,11.3%,22.4,28.2µM*,28.3,129.7%
COc1ccc(N2C(=O)CS(=O)C(c3ccccc3)C2=O)cc1 (configuration not stated),8.91µM*,?,-14.7,0.708µM*,-9.5,12.6µM*
Cc1cccc(N2CCN(Cc3ccc4c(c3)OCO4)CC2)c1C,28.2µM*,50.1µM*,-21.9,7.94µM*,-15.7,?
COc1cccc(CSc2nc(-c3ccccc3OC)nc3c2Cc2c(CO)cnc(C)c2O3)c1,-33.0%,-34.4%,/,?,/,7.8%
CCCCn1c(O)c(/C=N/N2CCOCC2)c(=O)[nH]c1=S,7.6%,-18.8%,6.8,44.7µM*,/,50.4%
CC(C)(C)OC(=O)N1CC(O)CC1C(=O)OCC(=O)c1ccc(-c2ccccc2)cc1 (configuration not stated),?,-33.0%,1.6,?,1.1,28.3%
C[C@@H]1CC([C@H](O)CC2CC(=O)NC(=O)C2)C(=O)[C@@H](C)C1 (some centres not stated),/,/,/,39.7%[59 µM],/,/
O=C1NC(=S)N(c2ccccc2)C(=O)C1C(c1ccncc1)C1C(=O)NC(=S)N(c2ccccc2)C1=O (configuration not stated),-24.7%,-28.3%,-8.3,44.7µM*,-7.4,29.0%
O=C(O)CN(CCN(CC(=O)O)CC(=O)O)CC(=O)O,/,/,/,50.2%[59 µM],/,/
CCCc1cnc2c(c1SCC(=O)Nc1ccc([N+](=O)[O-])cc1)c(=O)n(C)c(=O)n2C,-24.4%,-15.7%,/,12.6µM*,/,-4.6%
CCCCn1c(O)c(C(C)=NCCc2ccccc2)c(=O)[nH]c1=O,2.1%,2.5%,-2.2,-19.7%[12.7 µM],-0.1,18.8%
CC[N+](C)(CC)CCCOC(=O)C(O)(c1ccccc1)C1CCCCC1 (configuration not stated),39.8µM*,-27.7%,4.7,?,5.9,?
CN1C(=O)C(=Cc2ccc(Sc3ccccc3)o2)C(=O)N(C)C1=S,50.1µM*,/,-12.6,/,-4.2,?
Cc1cc(/C=C2/C(=O)NC(=O)N(c3ccc(Br)cc3)C2=O)c(C)n1C,-12.3%,-8.4%,-15.1,-4.3%,1.2,8.8%
Cc1ccccc1NC1=NCC(C)S1 (configuration not stated),-10.6%,4.2%,4.2,16.9%[59 µM],3.5,24.6%
COc1ccc(CNCCc2c[nH]c3ccccc23)c(OC)c1OC,-27.4%,-37.0%,-8.5,?,-13.7,18.3%
CCOC(=O)c1ccc(-n2c(N)c(C(=O)NCC3CCCO3)sc2=S)cc1 (configuration not stated),?,?,-0.7,10µM*,-0.2,14.1µM*
O=C1NC(=S)N(c2ccc(F)cc2)C(=O)/C1=C\c1ccoc1,3.16µM*,14.1µM*,-72.3*,7.94µM*,-9.4,5.62µM*

# Screens: PubChem, National Center for Advancing Translational Sciences (NCATS)
